Measured values published in PubChem BioAssay (Tox21).
Results filed as inconclusive are left out. Some structures have more than one record in an assay (separate samples or runs), and their calls can disagree. Calls of active or inactive are those of the source. Unless noted, calls follow the shape of the dose curve; as a rule, active = well fitted curve in the direction sought with a large enough effect in the repeat runs; inconclusive = weak or mixed curves; inactive = no such curve, though single readings can be large; an effect the other way counts as inactive or inconclusive.

Experiments:
[1] = A CellTox Green Cytotoxicity Assay to monitor cytotoxicity in HepG2 cells - 8 hour (AID 1224890); also: nearly all actives have a fitted effect of over 45% in size
In short: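 Real-time cytotoxicity: fluorescence of a cell-impermeant cyanine dye binding DNA of dead HepG2 cells, measured repeatedly (0–40 h) during compound exposure at 37 C. Cells seeded 600/well with reagent, dosed after 5 h.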

[2] = qHTS assay to identify small molecule antagonists of the estrogen receptor alpha (ER-alpha) signaling pathway using the BG1 cell line in the presence of 0.1 nM 17-beta-estradiol - cell viability counter screen (AID 1259241); also: nearly all actives have a fitted effect of over 40% in size
In short: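 Cytotoxicity counter-screen: live-cell protease activity measured by fluorescence (30 min reagent step) in the same wells. Cells were VM7Luc4E2 with endogenous ER-alpha and ERE-driven luciferase, treated 22 hr at 37C alongside 0.1 nM 17beta-estradiol final.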

[3] = qHTS assay to identify small molecule antagonists of the androgen receptor (AR) signaling pathway using the MDA cell line in the presence of 0.5 nM R1881 - cell viability counter screen (AID 1259242); also: nearly all actives have a fitted effect of over 45% in size; also: potency is read from the fitted curve at half-maximal effect
In short: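 Live-cell protease activity was measured by CellTiter-Fluor fluorescence after 30 min. Before that, MDA-kb2 MMTV-luciferase cells had 16 hr at 37C without CO2, exposed to test compounds and 0.5 nM R1881 final.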

[4] = biological target: Estrogen receptor (Homo sapiens) (UniProt P03372); assay: qHTS assay to identify small molecule antagonists of the estrogen receptor alpha (ER-alpha) signaling pathway using the BG1 cell line in the presence of 0.1 nM 17-beta-estradiol (AID 1259244); also: nearly all actives have a fitted effect of over 50% in size
Estrogen receptor (Homo sapiens), sequence (P03372 whole entry, looked up): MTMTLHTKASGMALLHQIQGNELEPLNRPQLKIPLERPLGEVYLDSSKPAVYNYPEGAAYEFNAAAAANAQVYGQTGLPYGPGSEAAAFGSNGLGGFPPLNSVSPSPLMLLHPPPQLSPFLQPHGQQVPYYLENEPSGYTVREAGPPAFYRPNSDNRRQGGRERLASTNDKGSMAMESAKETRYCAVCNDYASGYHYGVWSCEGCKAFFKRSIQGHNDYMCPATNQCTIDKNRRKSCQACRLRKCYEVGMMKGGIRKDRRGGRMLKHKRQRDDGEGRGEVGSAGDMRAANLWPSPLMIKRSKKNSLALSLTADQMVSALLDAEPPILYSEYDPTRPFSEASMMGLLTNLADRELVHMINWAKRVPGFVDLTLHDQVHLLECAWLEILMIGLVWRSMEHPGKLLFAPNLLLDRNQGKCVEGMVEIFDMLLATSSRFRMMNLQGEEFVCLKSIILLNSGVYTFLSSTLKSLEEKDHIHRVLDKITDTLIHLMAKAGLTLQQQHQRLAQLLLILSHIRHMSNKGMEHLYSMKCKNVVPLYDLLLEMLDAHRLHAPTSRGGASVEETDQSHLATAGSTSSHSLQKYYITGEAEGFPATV
In short: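 Luciferase luminescence (ONE-Glo, 30 min at room temperature) was read after 22 hr at 37C exposure to compounds plus 17beta-estradiol at 0.1 nM final. Cells were VM7Luc4E2 with endogenous ER-alpha and an ERE-driven luciferase, pre-cultured 5 days in hormone-depleted medium.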

[5] = qHTS assay to identify small molecule HDAC inhibitors - cell viability counter screen (AID 1259365); also: series mostly up to about 92 µM; nearly all actives have a fitted effect of over 50% in size
In short: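 CellTiter-Glo luminescence (30 min, room temperature) reported viability after a 2 h compound exposure at 37 C. Cells: wild-type HCT-116, 1,500 per well, seeded the night before.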

[6] = qHTS assay to identify small molecule agonists of the sonic hedgehog signaling (Shh) pathway - cell viability counter screen (AID 1259366); also: nearly all actives have a fitted effect of over 50% in size; also: potency is read from the fitted curve at half-maximal effect
In short: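 Cytotoxicity counter screen: CellTiter-Fluor reagent added after 23 h compound exposure, then 1 h at 37C and fluorescence read. Cells were 3T3 Gli1-Luc, seeded 2,000 per well and dosed 4 h post-plating.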

[7] = qHTS assay to identify small molecule antagonists of the sonic hedgehog signaling (Shh) pathway - cell viability counter screen (AID 1259367); also: nearly all actives have a fitted effect of over 55% in size; also: potency is read from the fitted curve at half-maximal effect
In short: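 Fluorescence read-out (CellTiter-Fluor, 1 hr at 37C) taken after 23 hr compound treatment of 3T3 Gli1-Luc cells stimulated with conditioned medium. Cells were seeded at 2,000 per well and pre-incubated 4 hr.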

[8] = qHTS assay to identify small molecule phospholipidosis (PLD) inducers (AID 1259344; active = well fitted curve in the direction sought with a large enough effect; an effect the other way counts as inactive or inconclusive; also: potency is read from the fitted curve at half-maximal effect)
In short: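 Read-out is LipidTOX Red fluorescence (ex 595/em 615) imaged in HepG2 cells after 24 h compound exposure at 37 C, with Hoechst nuclear counterstain (ex 352/em 461) allowing per-cell normalisation.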

[9] = qHTS assay to identify small molecule HDAC inhibitors (AID 1259364); also: top concentration of the series differs between compounds; nearly all actives have a fitted effect of over 45% in size
In short: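 Luminescence read after 30 min room-temperature HDAC-Glo incubation measures cellular class I/II HDAC activity. Compounds were applied for 2 hr at 37 C to HCT-116 wild-type cells seeded the day before.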

[10] = biological target: Androgen receptor (Homo sapiens) (UniProt P10275); assay: qHTS assay to identify small molecule antagonists of the androgen receptor (AR) signaling pathway using the MDA cell line in the presence of 0.5 nM R1881 (AID 1259243); also: nearly all actives have a fitted effect of over 50% in size
Androgen receptor (Homo sapiens), sequence (P10275 whole entry, looked up): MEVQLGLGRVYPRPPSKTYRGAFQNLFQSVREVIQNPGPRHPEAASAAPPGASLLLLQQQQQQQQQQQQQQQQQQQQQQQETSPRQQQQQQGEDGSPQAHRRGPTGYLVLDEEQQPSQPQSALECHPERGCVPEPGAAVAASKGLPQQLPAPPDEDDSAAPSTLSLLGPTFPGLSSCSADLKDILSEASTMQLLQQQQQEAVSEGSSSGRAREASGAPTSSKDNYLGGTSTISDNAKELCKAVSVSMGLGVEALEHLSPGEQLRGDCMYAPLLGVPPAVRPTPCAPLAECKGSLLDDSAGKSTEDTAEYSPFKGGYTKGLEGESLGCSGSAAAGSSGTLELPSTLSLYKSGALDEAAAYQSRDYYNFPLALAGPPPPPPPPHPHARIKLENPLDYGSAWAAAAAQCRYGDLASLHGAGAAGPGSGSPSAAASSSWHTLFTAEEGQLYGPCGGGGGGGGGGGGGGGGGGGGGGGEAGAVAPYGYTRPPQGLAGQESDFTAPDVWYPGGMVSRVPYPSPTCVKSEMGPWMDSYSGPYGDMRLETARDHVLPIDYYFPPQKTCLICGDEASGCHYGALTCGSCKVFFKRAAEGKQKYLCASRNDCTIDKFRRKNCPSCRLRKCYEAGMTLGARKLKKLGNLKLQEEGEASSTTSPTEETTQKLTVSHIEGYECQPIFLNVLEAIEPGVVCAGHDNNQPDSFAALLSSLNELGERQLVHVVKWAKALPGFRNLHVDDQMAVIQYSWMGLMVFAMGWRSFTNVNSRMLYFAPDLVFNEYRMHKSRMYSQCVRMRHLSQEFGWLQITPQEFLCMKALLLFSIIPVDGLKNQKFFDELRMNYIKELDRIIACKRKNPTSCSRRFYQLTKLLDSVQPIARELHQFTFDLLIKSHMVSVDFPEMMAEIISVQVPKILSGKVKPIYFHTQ
In short: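 Luminescent reporter readout (ONE-Glo, 30 min, room temperature) after 16 hr co-treatment of MDA-kb2 cells with test compounds and 0.5 nM R1881 final, at 37C without CO2. The MMTV-driven luciferase responds to both AR and GR.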
% is scaled to controls: 0 for no effect and ±100 for the full control effect.

CC(=O)c1ccccc1O
inactive: Potency [1] | outcome [2] | Potency [3] | outcome [4] | outcome [5] | Potency [6] | Potency [7]

O=C(CCCN1CCN(c2ccccn2)CC1)c1ccc(F)cc1
inactive: Potency [1] | outcome [2] | Potency [3] | Potency [8] | outcome [5] | Potency [6] | Potency [7]

Brc1c(NC2=NCCN2)ccc2nccnc12
inactive: Potency [1] | outcome [2] | Potency [3] | Potency [8] | Potency [9] | outcome [5] | Potency [6] | Potency [7]

NC(=O)c1ccc(N)cc1
inactive: Potency [1] | outcome [2] | Potency [3] | outcome [4] | outcome [5] | Potency [6] | Potency [7]

CCCC(=O)O[C@]1(C(=O)CO)CC[C@H]2[C@@H]3CCC4=CC(=O)CC[C@]4(C)[C@H]3[C@@H](O)C[C@@]21C
inactive: Potency [1] | outcome [2] | Potency [3] | Potency [8] | Potency [9] | outcome [5] | Potency [6] | Potency [7]

CC[N+](C)(C)c1cccc(O)c1
inactive: Potency [1] | outcome [2] | Potency [3] | Potency [8] | Potency [9] | outcome [5] | Potency [6] | Potency [7]

CC(=O)OCC(=O)[C@@]1(O)CCC2C3CCC4=CC(=O)CC[C@]4(C)C3[C@@H](O)C[C@@]21C (stereo partly drawn)
inactive: Potency [1] | outcome [2] | Potency [3] | Potency [8] | Potency [9] | outcome [5] | Potency [6] | Potency [7]

O=c1[nH]c(=O)n([C@H]2C[C@H](O)[C@@H](CO)O2)cc1I
inactive: Potency [1] | outcome [2] | Potency [3] | Potency [8] | Potency [9] | outcome [5] | Potency [6] | Potency [7]

CCCN(CCC)CCc1cccc2c1CC(=O)N2
inactive: Potency [1] | outcome [2] | Potency [3] | Potency [8] | Potency [9] | outcome [5] | Potency [6] | Potency [7]

Cc1ccc(C#N)cc1
inactive: Potency [1] | outcome [2] | Potency [3] | outcome [4] | outcome [5] | Potency [6] | Potency [7]

NC(=O)c1cn(Cc2c(F)cccc2F)nn1
inactive: Potency [1] | outcome [2] | Potency [3] | Potency [8] | Potency [9] | outcome [5] | Potency [6] | Potency [7]

C/C=C(\C)C#N
inactive: Potency [1] | outcome [2] | Potency [3] | outcome [5] | Potency [6] | Potency [7]

CC(C)CNCC(C)C
inactive: Potency [1] | outcome [2] | Potency [3] | Potency [9] | outcome [5] | Potency [6] | Potency [7]

O=C(O)CNC(=O)c1ccc([N+](=O)[O-])cc1
inactive: Potency [1] | outcome [2] | Potency [3] | Potency [9] | outcome [5] | Potency [6] | Potency [7]

CC/C=C\CC/C=C/CO
inactive: Potency [1] | outcome [2] | Potency [3] | Potency [9] | outcome [5] | Potency [6] | Potency [7]

O=C(c1ccccc1)C1CCCCC1
inactive: outcome [2] | Potency [3] | Potency [10] | outcome [4] | outcome [5] | Potency [6] | Potency [7]

CCCCCCCCCCCCN(CCCCCCCCCCCC)CCCCCCCCCCCC
inactive: Potency [1] | outcome [2] | Potency [3] | Potency [9] | outcome [5] | Potency [6] | Potency [7]

CC(C)=CCCC(C)CC(=O)O (stereo not drawn)
inactive: Potency [1] | outcome [2] | Potency [3] | outcome [5] | Potency [6] | Potency [7]

CCC(C)S (stereo not drawn)
inactive: cytotoxicity increase [1] -0.336% [at 2.72 µM] | activity change, negative = cytotoxicity [2] 5.76% [at 3.27 µM] | viability change, negative = cytotoxic [3] 1.28% [at 3.26 µM] | activity change, negative = inhibition [9] 0.148% [at 3.27 µM] | activity change, negative = cytotoxicity [5] 1.61% [at 3.27 µM] | viability change, negative = cytotoxic [6] 3.35% [at 3.27 µM] | viability change, negative = cytotoxic [7] 3.76% [at 3.27 µM]

CC/C=C\CC/C=C/C(OCC)OCC
inactive: Potency [1] | outcome [2] | Potency [3] | Potency [9] | outcome [5] | Potency [6] | Potency [7]

Nc1ccccc1S(=O)(=O)O
inactive: Potency [1] | outcome [2] | Potency [3] | Potency [9] | outcome [5] | Potency [6] | Potency [7]

NS(=O)(=O)c1ccccc1Cl
inactive: Potency [1] | outcome [2] | Potency [3] | Potency [9] | outcome [5] | Potency [6] | Potency [7]

CN(C)CCCN1c2ccccc2CCc2ccc(Cl)cc21
inactive: Potency [1] | Potency [9] | outcome [5]
active: Potency [3] 48.6 µM | Potency [6] 30.6 µM
48.6 µM (active) and inactive: Potency [7]

NC(=O)c1ccc([N+](=O)[O-])cc1
inactive: Potency [1] | outcome [2] | Potency [3] | outcome [5] | Potency [6] | Potency [7]

COC(=O)CCSCCC(=O)OC
inactive: Potency [1] | outcome [2] | Potency [3] | Potency [9] | outcome [5] | Potency [6] | Potency [7]

CC(C)CCCC(C)N (stereo not drawn)
inactive: Potency [1] | Potency [3] | outcome [4] | Potency [8] | Potency [9] | outcome [5] | Potency [6] | Potency [7]

CCCCOCCOCCOCCCC
inactive: Potency [1] | outcome [2] | Potency [3] | outcome [5] | Potency [6] | Potency [7]

C[C@H]1C[C@@H](O)CC(C)(C)C1
inactive: Potency [1] | outcome [2] | Potency [3] | Potency [9] | outcome [5] | Potency [6] | Potency [7]

CCCCCCCCS(=O)(=O)Cl
inactive: Potency [1] | outcome [2] | Potency [3] | Potency [9] | outcome [5] | Potency [6] | Potency [7]

CC(C[N+](C)(C)C)OC(N)=O (stereo not drawn)
inactive: outcome [2] | Potency [3] | outcome [4] | Potency [8] | Potency [9] | outcome [5] | Potency [6] | Potency [7]

N=C(N)c1ccccc1
inactive: Potency [1] | outcome [2] | Potency [3] | Potency [9] | outcome [5] | Potency [6] | Potency [7]

COC(=O)c1ccc(C)cc1C1=NC(C)(C(C)C)C(=O)N1 (stereo not drawn)
inactive: Potency [1] | outcome [2] | Potency [3] | Potency [9] | outcome [5] | Potency [6] | Potency [7]

C1OCOCO1
inactive: Potency [1] | outcome [2] | Potency [3] | Potency [9] | outcome [5] | Potency [6] | Potency [7]

COc1ccc(CCN(C)CCCC(C#N)(c2cc(OC)c(OC)c(OC)c2)C(C)C)cc1OC (stereo not drawn)
active: Potency [8] 5.62 µM | Potency [6] 15 µM
inactive: Potency [1] | Potency [3] | Potency [9] | outcome [5]

COC(C)(C)CCCC(C)CC=O (stereo not drawn)
inactive: Potency [1] | outcome [2] | Potency [3] | Potency [9] | outcome [5] | Potency [6] | Potency [7]

CCCCCCCCCCCC
inactive: Potency [1] | outcome [2] | Potency [3] | Potency [9] | outcome [5] | Potency [6] | Potency [7]

OC[C@]1(O)OC[C@@H](O)[C@H](O)[C@@H]1O
inactive: Potency [1] | outcome [2] | Potency [3] | Potency [9] | outcome [5] | Potency [6] | Potency [7]

Cn1c(N)c(N=O)c(=O)n(C)c1=O
inactive: Potency [1] | outcome [2] | Potency [3] | Potency [9] | outcome [5] | Potency [6] | Potency [7]

CCc1cccc2c(CCO)c[nH]c12
inactive: Potency [1] | outcome [2] | Potency [3] | Potency [9] | outcome [5] | Potency [6] | Potency [7]

O=C(CCCN1CCC(O)(c2cccc(C(F)(F)F)c2)CC1)c1ccc(F)cc1
inactive: Potency [1] | outcome [2] | Potency [3] | Potency [9] | outcome [5] | Potency [6] | Potency [7]

O=C(O)CCCc1ccccc1
inactive: outcome [2] | Potency [3] | Potency [8] | Potency [9] | outcome [5] | Potency [6] | Potency [7]

O=C1CCCC(=O)C1
inactive: Potency [1] | outcome [2] | Potency [3] | Potency [9] | outcome [5] | Potency [6] | Potency [7]

CCc1ccc(O)c(OC)c1
inactive: Potency [1] | outcome [2] | Potency [3] | Potency [9] | outcome [5] | Potency [6] | Potency [7]

COC(=O)CC(C)=O
inactive: Potency [1] | outcome [2] | Potency [3] | outcome [5] | Potency [6] | Potency [7]

COC(=O)c1cc(C(=O)OC)cc(S(=O)(=O)O)c1
inactive: Potency [1] | outcome [2] | Potency [3] | outcome [5] | Potency [6] | Potency [7]

C=CCOCC(CC)(CO)COCC=C
inactive: Potency [1] | outcome [2] | Potency [3] | Potency [9] | outcome [5] | Potency [6] | Potency [7]
